PubChem BioAssay (NCI)
This is part of a sample that, as a whole, favours compounds with a hit. Of some 83,000 tested, about 20% had one in any assay.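 For each line, cells grew in 96-well plates with the test compound present at a single concentration for 48 hours.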 Activity calls are given as the source filed them. How the source made its calls: active means growth percent below 10; inactive means the rest.

Experiments:
Assay in all cases: NCI-60 one-dose screen, 48 h (100 = growth as untreated, 0 = no growth, -100 = all killed)
Details in all cases: 10 µM
SR leukemia = test system: SR leukemia
RPMI-8226 leukemia = test system: RPMI-8226 leukemia
OVCAR-8 ovarian = test system: OVCAR-8 ovarian
OVCAR-5 ovarian = test system: OVCAR-5 ovarian
OVCAR-4 ovarian = test system: OVCAR-4 ovarian
SK-OV-3 ovarian = test system: SK-OV-3 ovarian
IGROV1 ovarian = test system: IGROV1 ovarian
OVCAR-3 ovarian = test system: OVCAR-3 ovarian
HS 578T breast = test system: HS 578T breast
NCI/ADR-RES ovarian = test system: NCI/ADR-RES ovarian

Measured: growth

O=C1/C(=C/c2ccc(O)cc2)Cc2ccc(Cl)cc21
inactive: SR leukemia 117% | RPMI-8226 leukemia 120% | OVCAR-8 ovarian 86.3% | OVCAR-5 ovarian 111% | OVCAR-4 ovarian 85.5% | SK-OV-3 ovarian 111% | IGROV1 ovarian 18.8% | OVCAR-3 ovarian 93% | HS 578T breast 95.4% | NCI/ADR-RES ovarian 94.2%

Cc1cc(C)c(C(=O)OC(C)CNC2CCCCC2)c(C)c1 (stereo not given)
inactive: SR leukemia 81.6% | RPMI-8226 leukemia 92.9% | OVCAR-8 ovarian 101% | OVCAR-5 ovarian 59.2% | OVCAR-4 ovarian 101% | SK-OV-3 ovarian 96.7% | IGROV1 ovarian 101% | OVCAR-3 ovarian 98.5% | HS 578T breast 100% | NCI/ADR-RES ovarian 92.3%

COc1ccc(C2=NNC(c3sc(Cl)nc3Cl)C2)cc1 (stereo not given)
active: SR leukemia 2.77%
inactive: RPMI-8226 leukemia 81% | OVCAR-8 ovarian 70.3% | OVCAR-5 ovarian 123% | OVCAR-4 ovarian 80.5% | SK-OV-3 ovarian 90% | IGROV1 ovarian 63.3% | OVCAR-3 ovarian 61.9% | HS 578T breast 114% | NCI/ADR-RES ovarian 105%

c1ccc(CC(NCCNC(Cc2ccccc2)c2ccccc2)c2ccccc2)cc1 (stereo not given)
active: SR leukemia -33.7% | RPMI-8226 leukemia -41.1%
inactive: OVCAR-8 ovarian 22.5% | OVCAR-5 ovarian 55.2% | OVCAR-4 ovarian 35.6% | SK-OV-3 ovarian 84% | IGROV1 ovarian 36.4% | OVCAR-3 ovarian 22.9% | HS 578T breast 73.4% | NCI/ADR-RES ovarian 38.8%

Cc1noc(C)c1-c1ccc2nc(NC(=O)[C@H]3CCN(C#N)C3)cn2c1
inactive: SR leukemia 42.3% | RPMI-8226 leukemia 97.2% | OVCAR-8 ovarian 91.6% | OVCAR-5 ovarian 92.7% | OVCAR-4 ovarian 63.9% | SK-OV-3 ovarian 103% | IGROV1 ovarian 82.2% | OVCAR-3 ovarian 71.7% | HS 578T breast 84.4% | NCI/ADR-RES ovarian 95.8%

Nc1c(CNCc2nnn(Cc3ccccc3)c2N)nnn1Cc1ccccc1
inactive: SR leukemia 90% | RPMI-8226 leukemia 94.7% | OVCAR-8 ovarian 99.8% | OVCAR-5 ovarian 95.5% | OVCAR-4 ovarian 92.1% | SK-OV-3 ovarian 114% | IGROV1 ovarian 102% | OVCAR-3 ovarian 107% | HS 578T breast 99% | NCI/ADR-RES ovarian 97.2%

C#Cc1ccc(-n2c(/C=C/c3cc(OC)c(OC)c(OC)c3)nc3ncccc3c2=O)cc1
active: OVCAR-3 ovarian 4.62%
inactive: SR leukemia 11.2% | RPMI-8226 leukemia 40.9% | OVCAR-8 ovarian 75.1% | OVCAR-5 ovarian 120% | OVCAR-4 ovarian 63.4% | SK-OV-3 ovarian 65.9% | IGROV1 ovarian 56.3% | HS 578T breast 75.4% | NCI/ADR-RES ovarian 54.6%

CNCCCNCCCN1C(=O)c2ccc3c4c(ccc(c24)C1=O)C(=O)N(CCCNCc1ccccc1OC)C3=O
inactive: SK-OV-3 ovarian 36.8% | NCI/ADR-RES ovarian 63%
active: SR leukemia -0.146% | RPMI-8226 leukemia -16.2% | OVCAR-8 ovarian -31.9% | OVCAR-5 ovarian 5.23% | OVCAR-4 ovarian -91.5% | IGROV1 ovarian -40.7% | OVCAR-3 ovarian -17.6% | HS 578T breast 4.28%

Cc1cc2cc3c(=O)[nH]c(=O)cc-3n(CC(O)C(O)C(O)CO)c2cc1C (stereo not given)
inactive: SR leukemia 111% | RPMI-8226 leukemia 106% | OVCAR-8 ovarian 97.3% | OVCAR-5 ovarian 106% | OVCAR-4 ovarian 109% | SK-OV-3 ovarian 99.1% | IGROV1 ovarian 112% | OVCAR-3 ovarian 103% | HS 578T breast 101% | NCI/ADR-RES ovarian 105%

O=c1oc2c3ccc4cnccc4c3[nH]c2c2ccccc12
active: SR leukemia -51.3% | RPMI-8226 leukemia -21.8%
inactive: OVCAR-8 ovarian 24.3% | OVCAR-5 ovarian 46.8% | OVCAR-4 ovarian 25.2% | SK-OV-3 ovarian 89.1% | IGROV1 ovarian 21.2% | OVCAR-3 ovarian 38.2% | HS 578T breast 68.1% | NCI/ADR-RES ovarian 71.5%

CC(=O)OC1Oc2ccccc2-c2oc(=O)c(-c3cc(=O)oc4cc(O)ccc34)cc21 (stereo not given)
active: SR leukemia 3.66%
inactive: RPMI-8226 leukemia 46.7% | OVCAR-8 ovarian 89.1% | OVCAR-5 ovarian 75.8% | OVCAR-4 ovarian 77.2% | SK-OV-3 ovarian 83.3% | IGROV1 ovarian 49.4% | OVCAR-3 ovarian 63.8% | HS 578T breast 59.5% | NCI/ADR-RES ovarian 75.5%

Cc1ccc(-c2cc(-c3cccc(Nc4ccnc5cc(Cl)ccc45)c3)nc3nc(N)[nH]c(=O)c23)cc1
inactive: SR leukemia 48.9% | RPMI-8226 leukemia 92.8% | OVCAR-8 ovarian 92.5% | OVCAR-5 ovarian 108% | OVCAR-4 ovarian 111% | SK-OV-3 ovarian 111% | IGROV1 ovarian 76.7% | OVCAR-3 ovarian 92.7% | HS 578T breast 104% | NCI/ADR-RES ovarian 100%

Cn1c([N+](=O)[O-])cnc1/C=C1\Oc2ccc(Br)cc2C1=O
active: SR leukemia 6.49% | RPMI-8226 leukemia 6.2% | OVCAR-8 ovarian -11.3% | OVCAR-5 ovarian -19.1% | OVCAR-4 ovarian 3.03% | SK-OV-3 ovarian -7.97% | IGROV1 ovarian -21.6% | OVCAR-3 ovarian -37.3% | HS 578T breast -17.8% | NCI/ADR-RES ovarian 6.72%

O=S(=O)(NC1c2ccccc2Oc2ccccc21)c1cc(Cl)ccc1Cl
inactive: SR leukemia 66.8% | RPMI-8226 leukemia 96.7% | OVCAR-8 ovarian 93.5% | OVCAR-5 ovarian 109% | OVCAR-4 ovarian 80.9% | SK-OV-3 ovarian 98.1% | IGROV1 ovarian 95.5% | OVCAR-3 ovarian 98.7% | HS 578T breast 102% | NCI/ADR-RES ovarian 93.5%

COc1ccc(-c2cc(/C=C3\C(=O)Nc4cc(Cl)ccc43)[nH]n2)cc1
active: OVCAR-3 ovarian -3% | HS 578T breast -4.18% | NCI/ADR-RES ovarian 9.42%
inactive: SR leukemia 19.3% | RPMI-8226 leukemia 19.7% | OVCAR-8 ovarian 48.1% | OVCAR-5 ovarian 69.4% | OVCAR-4 ovarian 64.1% | SK-OV-3 ovarian 28.8% | IGROV1 ovarian 42.6%

Cc1c(C(=O)N[C@H](CO)Cc2ccccc2)[nH]c2ccc(Cl)cc2c1=O
inactive: SR leukemia 81.4% | RPMI-8226 leukemia 92.3% | OVCAR-8 ovarian 96.6% | OVCAR-5 ovarian 112% | OVCAR-4 ovarian 108% | SK-OV-3 ovarian 99.8% | IGROV1 ovarian 106% | OVCAR-3 ovarian 111% | HS 578T breast 102% | NCI/ADR-RES ovarian 108%

Cc1ccc2nc(-c3ccc(OCC(=O)N=Nc4c(O)[nH]c5ccccc45)cc3)[nH]c2c1
active: SR leukemia -17.5%
inactive: RPMI-8226 leukemia 25.7% | OVCAR-8 ovarian 18.5% | OVCAR-5 ovarian 104% | OVCAR-4 ovarian 11.6% | SK-OV-3 ovarian 99.5% | IGROV1 ovarian 85.8% | OVCAR-3 ovarian 26.5% | HS 578T breast 91.5% | NCI/ADR-RES ovarian 89.9%

COCCOC(=O)NC(=O)Nc1ccc(C(=O)c2ccc(Cl)cc2)cc1
active: OVCAR-3 ovarian 6.85%
inactive: SR leukemia 22.2% | RPMI-8226 leukemia 19.2% | OVCAR-8 ovarian 40.4% | OVCAR-5 ovarian 90.7% | OVCAR-4 ovarian 56.9% | SK-OV-3 ovarian 27.2% | IGROV1 ovarian 51.3% | HS 578T breast 32% | NCI/ADR-RES ovarian 18.9%

C[N+]1(CC2CO2)CCCCCC1 (stereo not given)
inactive: SR leukemia 106% | RPMI-8226 leukemia 103% | OVCAR-8 ovarian 106% | OVCAR-5 ovarian 95.9% | OVCAR-4 ovarian 94.3% | SK-OV-3 ovarian 113% | IGROV1 ovarian 112% | OVCAR-3 ovarian 104% | HS 578T breast 114% | NCI/ADR-RES ovarian 113%

O=C1/C(=C/c2cccs2)CCC/C1=C\c1cccs1
inactive: SR leukemia 78.1% | RPMI-8226 leukemia 57.5% | OVCAR-8 ovarian 93.2% | OVCAR-5 ovarian 79.5% | OVCAR-4 ovarian 77.9% | SK-OV-3 ovarian 101% | IGROV1 ovarian 98.8% | OVCAR-3 ovarian 107% | HS 578T breast 95.7% | NCI/ADR-RES ovarian 88.7%

[O-]c1c[n+](-c2ccc(Cl)cc2)no1
inactive: SR leukemia 97.9% | RPMI-8226 leukemia 101% | OVCAR-8 ovarian 106% | OVCAR-5 ovarian 96.7% | OVCAR-4 ovarian 82.1% | SK-OV-3 ovarian 105% | IGROV1 ovarian 80.7% | OVCAR-3 ovarian 104% | HS 578T breast 101% | NCI/ADR-RES ovarian 103%

CCCCC(CC#N)(CCC)CCC
inactive: SR leukemia 93.6% | RPMI-8226 leukemia 100% | OVCAR-8 ovarian 104% | OVCAR-5 ovarian 104% | OVCAR-4 ovarian 93.2% | SK-OV-3 ovarian 94.8% | IGROV1 ovarian 102% | OVCAR-3 ovarian 106% | HS 578T breast 113% | NCI/ADR-RES ovarian 97.7%

C/C(=N\NC(=O)c1sc(=S)n(C)c1N)c1cc2ccccc2o1
inactive: SR leukemia 42.6% | RPMI-8226 leukemia 42.5% | OVCAR-8 ovarian 69.6% | OVCAR-5 ovarian 74.1% | OVCAR-4 ovarian 61% | SK-OV-3 ovarian 133% | IGROV1 ovarian 37.5% | OVCAR-3 ovarian 65% | HS 578T breast 61.6% | NCI/ADR-RES ovarian 49.1%

O=[N+]([O-])c1ccc(-c2nc(-c3ccccc3)c(-c3ccccc3)n2-c2ccccc2)cc1
active: SR leukemia 4.19% | RPMI-8226 leukemia -20.3% | IGROV1 ovarian -29.1% | NCI/ADR-RES ovarian 5.77%
inactive: OVCAR-8 ovarian 26.7% | OVCAR-5 ovarian 91.5% | OVCAR-4 ovarian 24.7% | SK-OV-3 ovarian 55.5% | OVCAR-3 ovarian 40.2% | HS 578T breast 20.5%

Cc1ccc2nc3[nH]c(=O)[nH]c(=O)c3c(N)c2c1
inactive: SR leukemia 95.6% | RPMI-8226 leukemia 89.8% | OVCAR-8 ovarian 88.5% | OVCAR-5 ovarian 92.9% | OVCAR-4 ovarian 81.7% | SK-OV-3 ovarian 86% | IGROV1 ovarian 75.1% | OVCAR-3 ovarian 101% | HS 578T breast 79.2% | NCI/ADR-RES ovarian 97.8%

NC1CCC(Nc2nc(NCc3ccc(-c4ccccc4O)nc3)c3ncn(C4CCCC4)c3n2)CC1 (stereo not given)
inactive: OVCAR-5 ovarian 19.3% | NCI/ADR-RES ovarian 10.3%
active: SR leukemia -41.3% | RPMI-8226 leukemia -28% | OVCAR-8 ovarian 7.26% | OVCAR-4 ovarian 6.5% | SK-OV-3 ovarian 8.5% | IGROV1 ovarian 8.35% | OVCAR-3 ovarian -6.34% | HS 578T breast 8.94%

COc1ccccc1Cn1cc2c(c1-c1ccccc1)CCc1cnoc1-2
inactive: SR leukemia 26.3% | RPMI-8226 leukemia 38.8% | OVCAR-8 ovarian 56% | OVCAR-5 ovarian 77.2% | OVCAR-4 ovarian 61.4% | SK-OV-3 ovarian 19.1% | IGROV1 ovarian 44.8% | NCI/ADR-RES ovarian 21.3%
active: OVCAR-3 ovarian 6.99% | HS 578T breast 9.97%
